# An excerpt weighted towards active compounds, which were near 3.9% of everything screened.
# KKLEB tox – counter-screen for CF NF-kB inhibitors: cytotoxicity; KKLEB CF airway cells viability, ATPlite luminescence, overnight; hits give low values; cells stimulated with P. aeruginosa culture filtrate; activity change (cytotoxicity), % at 5 µM; hit rate 0.36% among 360,000; AID 602141;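 active = corrected activity change at or below -50% at 5 µM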
# Peg3 prom inh – inhibitors of Peg3 promoter. HeLa PEG-Prom luciferase reporter, luminescence, overnight. inhibition, % at 20 µM. hit rate 1.7% among 360,000. AID 588405;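 active = inhibition of at least 50% at 20 µM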
# CF NFkB block – inhibitors of cystic fibrosis induced NF-kB. hit rate 0.86% among 360,000. KKLEB NF-kB-GFP reporter, PAF-induced, GFP fluorescence overnight. inhibition, % at 5 µM;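 active = at least 50% inhibition at 5 µM, scaled per plate between neutral and stimulator controls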;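 also: PAF is a Pseudomonas aeruginosa culture filtrate used as stimulus; plate controls were PAF-stimulated DMSO wells for no effect and unstimulated DMSO wells for full effect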
# HIF-2a block – blocks HIF-2a reporter activity. 786-0 RCC cells HIF-2a reporter, luciferase luminescence, overnight. inhibition, % at 18.8 µM. hit rate 0.72% among 360,000. AID 624352;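 active = inhibition of the luminescence signal of 40% or more relative to plate controls, in a single-dose primary screen at 18.75 µM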
# TROY signal inh – blocks TROY-dependent signaling in reporter cells; Q293 LMP1-TROYcd NF-kB luciferase reporter, 4 h; inhibition, % at 10 µM; hit rate 0.98% among 360,000; AID 1347056;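 active = compounds whose plate-normalised and pattern-corrected inhibition of the luciferase reporter signal at the single screening dose is 50% or more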
# TWEAK Fn14 block – blocks TWEAK-Fn14 interaction in a reporter cell assay | TWEAK-stimulated Fn14 reporter cells, luciferase luminescence, 8 h | AID 1159606 | inhibition, % at 10 µM | hit rate 2% among 360,000; in the data active = inhibition above about 50%
# Mdm2-MdmX confirm – confirmation of inhibitors of human Mdm2/MdmX interaction, set 2; shares compounds with HIF-2a block; SaOS-2 split-luciferase Mdm2/MdmX complementation, luminescence; inhibition, % at 8 µM; hit rate 99% among 740; AID 504601;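 active = mean inhibition of the luminescence signal across two replicates at or above 26 percent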
# Target sequence (O15151 whole entry, looked up): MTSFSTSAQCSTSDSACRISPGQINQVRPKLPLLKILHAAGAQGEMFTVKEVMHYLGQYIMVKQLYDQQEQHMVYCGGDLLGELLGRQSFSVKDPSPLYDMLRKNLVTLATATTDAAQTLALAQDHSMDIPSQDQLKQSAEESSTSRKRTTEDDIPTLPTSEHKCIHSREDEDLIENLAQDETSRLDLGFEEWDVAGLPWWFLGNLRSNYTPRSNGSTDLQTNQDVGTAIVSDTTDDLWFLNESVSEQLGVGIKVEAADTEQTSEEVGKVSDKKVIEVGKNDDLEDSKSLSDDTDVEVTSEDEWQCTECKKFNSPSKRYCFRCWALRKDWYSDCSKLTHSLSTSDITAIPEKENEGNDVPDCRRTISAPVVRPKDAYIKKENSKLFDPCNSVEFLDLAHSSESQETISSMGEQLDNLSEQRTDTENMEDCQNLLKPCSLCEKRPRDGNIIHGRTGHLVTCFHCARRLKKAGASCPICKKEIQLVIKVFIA
# Target sequence (Q00987 whole entry, looked up): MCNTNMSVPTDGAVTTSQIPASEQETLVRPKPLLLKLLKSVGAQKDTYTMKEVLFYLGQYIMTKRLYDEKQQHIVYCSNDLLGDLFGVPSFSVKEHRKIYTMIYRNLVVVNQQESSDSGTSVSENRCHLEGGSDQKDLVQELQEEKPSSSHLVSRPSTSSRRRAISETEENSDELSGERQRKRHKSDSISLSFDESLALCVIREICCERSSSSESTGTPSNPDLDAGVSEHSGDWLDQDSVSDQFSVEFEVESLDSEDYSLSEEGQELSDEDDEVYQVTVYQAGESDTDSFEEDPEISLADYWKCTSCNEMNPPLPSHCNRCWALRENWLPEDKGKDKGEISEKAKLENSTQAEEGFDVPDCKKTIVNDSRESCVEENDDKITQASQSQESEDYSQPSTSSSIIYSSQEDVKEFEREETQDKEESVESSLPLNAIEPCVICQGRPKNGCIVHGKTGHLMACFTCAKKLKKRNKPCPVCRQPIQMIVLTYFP
# HIF-2a inh conf – confirmation of HIF-2a inhibitors. hit rate 56% among 1,800. 786-0 RCC cells, HIF-2a luciferase reporter luminescence, overnight. inhibition, % at 18.8 µM. shares compounds with HIF-2a block;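 active = mean inhibition across four replicates of at least 40 percent at the single tested concentration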
# HIF-1a cs – HIF-1a inhibition counter-screen for HIF-2a hits; shares compounds with HIF-2a block; MiaPaCa-2 HIF-1a luciferase reporter, desferoxamine, overnight; inhibition, % at 18.8 µM; hit rate 72% among 1,800; AID 651589;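 active = mean inhibition of the reporter signal across four replicates at the single tested dose of 50% or more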
# An asterisk follows results filed as active; . = no result given.
SMILES,KKLEB tox,Peg3 prom inh,CF NFkB block,HIF-2a block,TROY signal inh,TWEAK Fn14 block,HIF-2a inh conf,HIF-1a cs,others
Cc1cc(=O)n(Cc2ccccc2)c2ccccc12,-8.1,9.9,2.9,7.2,-6.7,-35.7,.,.,
CCOc1ccc(C(=S)N2CCCC2)c(OCC)c1,-11.9,4.8,5.0,13.8,16.5,4.9,.,.,
CCOC(=O)c1cnc(Nc2nc3ccccc3o2)nc1CSc1nnc(C)s1,8.2,-69.0,-11.8,-112.0,13.1,4.8,.,.,
CC(C)Cc1nc(Cl)c(C#N)c2c1CCCC2,2.5,18.2,35.5,17.2,22.8,47.4,.,.,
CCNC(=O)N(C)c1c(CC)nc2ccc(C(=O)Nc3cccc(OCC(=O)N(C)C)c3)cn12,-0.4,6.9,-2.2,6.4,-2.3,-1.6,.,.,
O=C(O)c1c(NC(=O)N2CCOCC2)sc2c1CCCC2,-15.6,-28.4,-8.2,54.9*,2.3,9.2,-12.2,0.7,
O=C(O)c1ccc(S(=O)(=O)NC2CCCc3ccccc32)cc1 (stereo unspecified),1.4,1.6,4.3,2.9,3.1,-1.2,.,.,
O=C1C(=C(I)I)c2ccccc2-c2ccccc21,-99.6*,104.5*,81.5*,92.9*,63.8*,104.2*,95.6*,102.8*,
CCN(CC)CCn1c(NCc2cccc(OC)c2)nc2ccccc21,-8.0,6.3,11.6,15.4,10.0,-15.0,.,.,
CCOC(=O)C(CCCOc1ccc(C(C)CC)cc1)C(=O)OCC (stereo unspecified),5.6,-1.9,-6.2,70.5*,14.9,36.6,73.2*,69.0*,
COc1ccc(/C=N\n2nnc3ccccc32)cc1,-19.0,47.8,0.6,40.3*,45.2,90.0*,72.4*,42.1,
O=C(COc1ccccc1)N1CCN=C1SCc1ccccc1F,-6.0,12.9,1.9,-2.1,-14.2,-11.0,.,.,
N#C/C(=C\C=C\c1ccccc1[N+](=O)[O-])C(=O)NC1CCCCC1,0.5,107.0*,-39.5,83.7*,-29.4,81.8*,20.9,104.2*,Mdm2-MdmX confirm=101.5*
COc1ccc(-c2c(-c3ccccc3)c(C(=O)C(=O)NCCCN(C)C)n3ccc4cc(OC)c(OC)cc4c23)cc1OC,-3.3,-12.6,-1.9,88.4*,-31.5,-45.7,6.3,100.6*,
Cn1cc(C(=O)NC2C3CC4CC(C3)CC2C4)cn1 (stereo unspecified),0.9,-8.1,-9.5,13.1,-21.4,0.2,.,.,
CN(C)C(CNC(=O)c1oc2ccccc2c1CSc1ncn[nH]1)c1ccco1 (stereo unspecified),1.3,16.7,-19.2,0.9,10.7,7.6,.,.,
CN(C)CCCOc1ccc(-c2cccc3nncn23)cn1,3.6,-8.1,-0.5,0.9,5.9,4.5,.,.,
CC[n+]1ccc(/C=C2\Sc3ccccc3N2CCCS(=O)(=O)[O-])c2ccccc21,16.6,8.5,-8.4,6.0,22.3,5.6,.,.,
O=C(NCC(c1ccco1)N1CCN(c2ccccc2F)CC1)c1cccs1 (stereo unspecified),2.9,-4.4,-7.0,-9.0,-7.6,0.0,.,.,
Cc1ccc(-c2cc(C(=O)NCCCN3CCOCC3)no2)cc1,-20.3,0.5,11.8,84.3*,21.7,74.5*,82.4*,71.2*,
CN(Cc1ccccc1)C(=O)COC(=O)c1ccc[nH]c1=O,3.3,1.8,-6.1,9.0,-5.3,-36.4,.,.,
Cc1cccc(NC(=O)CSc2nc3c([nH]c4ccccc43)c(=O)n2C)c1,-15.0,31.8,-17.2,23.3,-3.0,13.9,.,.,
Cn1ncc(Cl)c1C(=O)N/N=C/c1cc2c(cc1[N+](=O)[O-])OCO2,1.0,6.3,-14.6,11.0,14.4,16.5,.,.,
CCOC(=O)N1CCN(C(=O)c2ccc3nc(C)sc3c2)CC1,-3.9,-12.1,5.2,4.3,-10.8,8.9,.,.,
O=C(CCn1cnc(-c2ccccc2)c1-c1ccccc1)N/N=C/c1ccc(O)cc1,-1.7,24.1,5.9,2.8,12.7,16.6,.,.,
OCC1OC(n2ccc3c2ncn2ncnc32)C(O)C1O (stereo unspecified),-57.1*,35.4,68.4*,54.0*,-21.7,-5.2,37.1,54.1*,
CC(=O)Nc1sc2c(c1-c1nc3ccccc3s1)CN(C(C)C)CC2,-44.3,98.3*,-83.0,8.6,12.2,0.9,.,.,Mdm2-MdmX confirm=102.7*
Cc1cccc(OCc2n(CC(=O)OC3CC(C)CCC3C(C)C)c3ccccc3[n+]2C)c1 (stereo unspecified),-56.6*,102.8*,68.7*,95.8*,64.2*,74.5*,27.4,106.3*,Mdm2-MdmX confirm=102.5*
Nc1ncnc2c1ncn2C1C=C(CO)C(O)C1O (stereo unspecified),-18.8,34.2,5.9,43.5*,7.7,2.5,27.1,81.1*,

# Assay outcomes: PubChem BioAssay, Sanford-Burnham Center for Chemical Genomics
